{
  "source": "PubChem BioAssay (NCI)",
  "note": "Several values for one entry are separate records, joined by “and”; a condition that tells them apart may be missing. Equal entries are not always repeated. About 83,000 compounds went through this panel and 20% of them were active in at least one assay; those are over-represented in the sample as a whole.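 Cell lines were cultured in 96-well plates, exposed to a single compound concentration, and assessed for percent growth 48 hours later.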 Unmarked numbers belong to inactive results. Activity calls are given as the source filed them. How the source made its calls: active means growth percent below 10; inactive means the rest.",
  "data": [
    {"system": "HL-60(TB) leukemia", "test": "NCI-60 one-dose screen, 48 h (100 = growth as untreated, 0 = no growth, -100 = all killed)", "conditions": "10 µM unless noted", "values": [
      {"compound": "COc1cc(-c2nn(C(C)(C)C)cc2-c2ccnc(NCCCNS(=O)(=O)c3ccc(C)cc3)n2)ccc1Cl", "growth": "108%"},
      {"compound": "NS(=O)(=O)c1ccc(-n2cc(CC=O)nn2)cc1", "growth": "105%"},
      {"compound": "O=C(CSc1nnc(-c2ccc(Cl)cc2)n1-c1ccccc1)Nc1ccc(Cl)cc1", "growth": "79.8%"},
      {"compound": "COc1ccc(N2CCN(C3=C(Cl)C(=O)C(C)=C(C)C3=O)CC2)cc1", "growth": "80.3%"},
      {"compound": "CCCCCc1ccc(S(=O)(=O)Nc2cccc(-c3csc(NC(=O)CCCCCN4CCN(CCO)CC4)n3)c2)cc1", "growth": "63.4%"},
      {"compound": "COc1ccc(C(C)=C(c2ccc(OCCN(C)C)cc2)c2ccc(OCCN(C)C)cc2)cc1", "growth": "-63.3% (active)"},
      {"compound": "O=C(O)c1ccc(-n2cc(CNc3cccc(Cl)c3)c(-c3ccc(F)cc3)n2)cc1", "growth": "105%"},
      {"compound": "O=C(O)CNS(=O)(=O)c1ccc(Oc2ccc(S(=O)(=O)NCC(=O)O)cc2)cc1", "growth": "91%"},
      {"compound": "O=C1C(SCc2ccccc2)=C(Cl)CN1c1ccccc1", "growth": "72.6%"},
      {"compound": "CSc1ccc(C(=NNS(=O)(=O)c2ccc(C)cc2)c2ccc(Cl)cc2)cc1", "growth": "97.1%"},
      {"compound": "CCN(CC)c1ccc(/C=N/NC(=O)c2ccc(NS(C)(=O)=O)cc2)cc1", "growth": "3.16% (active)"},
      {"compound": "CCOC(=O)c1c(NC(=O)c2ccc(C(F)(F)F)cc2)sc2c(CN3CCN(C)CC3)c(O)ccc12", "growth": "-36.8% (active)"},
      {"compound": "CCCn1cnc2c(c1=N)C(c1ccc(Cl)cc1)c1sc3c(CC)cccc3c1O2", "note": "(stereo not given)", "growth": "0.217% (active)"},
      {"compound": "COc1cc(/C=C/C(=O)c2ccc(C(F)(F)F)cc2)ccc1Oc1nc(NCCO)nc(N2CCOCC2)n1", "growth": "53.4%"},
      {"compound": "COc1ccc(N2C(=O)c3cc(Cl)ccc3NC2SCc2ccccc2)cc1", "note": "(stereo not given)", "growth": "114%"},
      {"compound": "C#Cc1ccc(C(=O)NCc2ccc(/C=C/C(=O)c3nccn3C)cc2)cc1", "growth": "0.695% (active)"},
      {"compound": "Cc1ccc(-c2nnc(SCc3ccc(O)c4ncccc34)n2-c2ccccc2)cc1", "growth": "0.292% (active)"},
      {"compound": "O=C(COc1ccc(C2SCC(=O)N2c2ccccc2)cc1)c1ccccc1", "note": "(stereo not given)", "growth": "96.2%"},
      {"compound": "COc1ccc([C@H]2C(=O)N(c3cc(OC)c(OC)c(OC)c3)[C@@H]2c2ccc(OC)c(O)c2)cc1", "growth": "-21.2% (active)"},
      {"compound": "O=C1C(N2CCN(c3ccccc3)CC2)=C(Cl)C(=O)c2ncccc21", "growth": "4.34% (active)"},
      {"compound": "CC(C)Sc1nc(Nc2ccc(S(N)(=O)=O)cc2)c(C#N)c(-c2ccc(F)cc2)n1", "growth": "45.4%"},
      {"compound": "O=C(Nc1ccc(N2CCOCC2)cc1)Nc1ccc2c(ccn2C(=O)c2cccc(F)c2)c1", "growth": "96.7%"},
      {"compound": "CCCCCc1ccc(S(=O)(=O)Nc2cccc(-c3csc(NC(=O)CN4CCN(CCO)CC4)n3)c2)cc1", "growth": "66.3%"},
      {"compound": "O=C(CCCCCC/C=C\\c1csc(Br)n1)NO", "growth": "78.5%"},
      {"compound": "Cc1ccccc1NC(=O)/C=C/c1ccc(OCCOc2ccc3c(C)cc(=O)oc3c2)cc1", "growth": "97.2%"},
      {"compound": "CCc1ccc(NC(=O)N[C@@H](Cc2cc(F)cc(F)c2)C(=O)N[C@@H]2C(=O)N3CCC[C@H]3C(=O)N3CCO[C@H](C)[C@H]3C(=O)N[C@@H](CO)C(=O)N3C[C@H](C)C[C@H]3C(=O)O[C@H]2C)c(F)c1", "growth": "15.4%"},
      {"compound": "CS(=O)(=O)Nc1ccc(-c2nn(-c3ccc(S(C)(=O)=O)cc3)cc2/C=C/C(=O)c2ccc(NC(=O)CO[N+](=O)[O-])cc2)cc1", "growth": "107%"},
      {"compound": "O=C1[C@H]2Cc3c([nH]c4ccccc34)[C@H](c3ccc(Cl)cc3)N2C(=O)CN1C1CCN(CC2CCCCC2)CC1", "growth": "47.2%"},
      {"compound": "Cc1c(Cl)cccc1S(=O)(=O)Nc1ccc2c(c1)C(=O)N(C1CCC(=O)NC1=O)C2=O", "note": "(stereo not given)", "growth": "-7.01% (active)"},
      {"compound": "C=C(C)C(=O)O[C@H]1C[C@@]2(C)OC(=CC2=O)[C@H](C)[C@H](O)[C@H]2OC(=O)C(=C)[C@@H]21", "growth": "14.3%"},
      {"compound": "C(=N\\Nc1nc(N/N=C/c2ccc3c(c2)OCO3)nc(N2CCCCC2)n1)/c1ccc2c(c1)OCO2", "growth": "60.4%"},
      {"compound": "IP(CCCSc1n(Cc2ccc3ccccc3c2)c(-c2ccccc2)c(-c2ccccc2)[n+]1Cc1ccc2ccccc2c1)(c1ccccc1)(c1ccccc1)c1ccccc1", "growth": "-29.1% (active)"},
      {"compound": "COc1ccc2c(c1)c(-c1nn3cc(-c4ccncc4)nc3s1)cn2C", "growth": "-25.5% (active)"},
      {"compound": "C/C(=C(/c1ccc(Cl)cc1)c1ccc(OCCN)cc1)c1ccc(C)cc1", "growth": "102%"},
      {"compound": "COc1c(N2CC3CCCNC3C2)c(F)cc2c(=O)c(C(=O)N/N=C/c3ccccc3)cn(C3CC3)c12", "note": "(stereo not given)", "growth": "73.6%"},
      {"compound": "CCCCCCCCCC(=O)NC(C)(C)C(=O)N1CCC[C@H]1C(=O)N[C@@H](CC(C)C)C(=O)N[C@@](C)(CC)C(=O)N[C@@H](CCC(N)=O)C(=O)N[C@H](CCC(N)=O)C(=O)NC(C)(C)C(=O)NC(C)(C)C(=O)N[C@@H](CCC(N)=O)C(=O)N[C@H](CC(C)C)C(=O)N[C@H](CO)CC(C)C", "growth": "-76.7% (active) and -39.4% (active)"},
      {"compound": "Cc1cccc2sc(/N=C(\\N)C(Br)Br)nc12", "growth": "0.778% (active)"},
      {"compound": "O=C(NNc1nc2cc(F)ccc2n2c(CN3CCC(O)C3)ccc12)c1cnccn1", "note": "(stereo not given)", "growth": "-14.8% (active)"},
      {"compound": "Cn1ccnc1C(=O)/C=C/c1ccc(NC(=O)Nc2ccccc2)cc1", "growth": "-16.5% (active)"},
      {"compound": "C[C@@H]1C[C@H]2C(=O)OCC(NC(=O)[C@H](Cc3cc(F)cc(F)c3)NC(=O)Nc3ccc(Cl)cc3F)C(=O)N3CCC[C@H]3C(=O)N3CCCC[C@H]3C(=O)N[C@@H](C)C(=O)N2C1", "note": "(stereo not given in full)", "growth": "6.2% (active)"}
    ]}
  ]
}
